Assay results: PubChem BioAssay (Tox21)
Records with an inconclusive call do not appear. The source made the active and inactive calls. The call rests on the fitted dose curve; in most records, active means well fitted cell-killing curve with a large enough effect in the repeat runs; inconclusive means weak or mixed curves, or effect the other way; inactive means no such curve, though single readings can be large or run the other way.

test: qHTS assay to identify small molecule antagonists of the peroxisome proliferator-activated receptor gamma (PPARg) signaling pathway - cell viability counter screen (AID 743194); details: PPARg-bla HEK293H viability, CellTiter-Glo luminescence, 17 h, co-treated with 50 nM rosiglitazone; series mostly up to 62.6 µM; further: nearly all actives have a fitted effect of over 55% in size
From the text: U.S. Tox21 Program National Center for Advancing Translational Sciences [NCATS] NIH Chemical Genomics Center [NCGC] U.S. Environmental Protection Agency [EPA] National Institutes of Environmental Health Sciences [NIEHS] National Toxicology Program [NTP] U.S. Food and Drug Administration [FDA] Tox21 Assay Overview: The peroxisome proliferator-activated receptors (PPARs) are lipid-activated transcription factors of the nuclear receptor superfamily with three distinct subtypes namely PPAR alpha, PPAR delta (also called PPAR beta) and PPAR gamma (PPARg). All these subtypes heterodimerize with Retinoid X receptor (RXR) and these heterodimers regulate transcription of various genes. PPAR-gamma receptor (glitazone receptor) is involved in the regulation of glucose and lipid metabolism. To identify the compounds that activate PPAR-gamma signaling, GeneBLAzer PPAR gamma UAS-bla HEK293H cell line (Invitrogen, Carlsbad, CA, USA) containing a beta-lactamase reporter gene under the control of an Upstream Activator Sequence (UAS) was used to screen the Tox21 compound library. The cytotoxicity of the Tox21 compound library against the PPARg-bla cell line was tested in parallel by measuring the cell viability using CellTiter-Glo assay in the same wells.
Tox21 Assay Protocol Summary: PPARg-bla cells were dispensed at 3000 cells/5uL/well in 1536-well black wall/clear bottom plates using a Multidrop Combi (Thermo Fisher Scientific, Waltham, MA) dispenser. After the assay plates were incubated at 37 C and 5% CO2 for 5 h, 23 nL of compounds dissolved in DMSO, positive controls or DMSO only was transferred to the assay plate by a Pintool station (Kalypsys, San Diego, CA), followed by addition of 1ul Rosiglitazone (50 nM, final concentration in the wells). The assay plates were incubated at 37 C for 17 h, and then 1 uL of LiveBLAzerTM B/G FRET substrate was added using a Bioraptr Flying Reagent Dispenser (FRD) workstation (Beckman Coulter, Indianapolis, IN, USA). The assay plates were incubated at room temperature for 1 h and fluorescence intensity was measured by an Envision plate reader (PerkinElmer, Shelton, CT). For cell viability readout that measures cytotoxicity, 4 ul/well of CellTiter-Glo reagent was added into the assay plates using a Flying Reagent Dispenser. After 30 min incubation at room temperature, the luminescence intensity in the plates was measured using a ViewLux plate reader (PerkinElmer).

Q: Which outcome does the source give for Cc1ccc(O)cc1 here?
A: inactive

Q: Which outcome does the source give for NC(=O)c1ccccc1O here?
A: inactive

Q: Which outcome does the source give for NC(=O)NC1NC(=O)NC1=O (stereo not given) here?
A: inactive

Q: With O=C1CN(/N=C/c2ccc([N+](=O)[O-])o2)C(=O)N1 as the molecule, how does the outcome read?
A: inactive

Q: For O=C(O)CCC(=O)O, which outcome is on record?
A: inactive

Q: With Cn1cc[nH]c1=S as the molecule, how does the outcome read?
A: inactive

Q: With O=NO as the molecule, how does the outcome read?
A: inactive

Q: For CC(O)CO (stereo not given), which outcome is on record?
A: inactive

Q: For CCCN(CCC)S(=O)(=O)c1ccc(C(=O)O)cc1, which outcome is on record?
A: inactive

Q: For Cc1noc(NS(=O)(=O)c2ccc(N)cc2)c1C, which outcome is on record?
A: inactive

Q: With N=C(N)c1ccc(OCCCCCOc2ccc(C(=N)N)cc2)cc1 as the molecule, how does the outcome read?
A: inactive

Q: For CCC1(c2ccccc2)C(=O)NCNC1=O, which outcome is on record?
A: inactive

Q: Which outcome does the source give for NC(N)=O here?
A: inactive

Q: Which outcome does the source give for O=c1ccc2ccccc2o1 here?
A: inactive

Q: With O=C(C1CCCCC1)N1CC(=O)N2CCc3ccccc3C2C1 (stereo not given) as the molecule, how does the outcome read?
A: inactive

Q: Which outcome does the source give for O=C(O)CCCCC(=O)O here?
A: inactive

Q: For O=C(O)CCCCCCCC(=O)O, which outcome is on record?
A: inactive

Q: Which outcome does the source give for Nc1ccc(S(=O)(=O)Nc2nccs2)cc1 here?
A: inactive

Q: Which outcome does the source give for CNC[C@H](O)c1cccc(O)c1 here?
A: inactive

Q: Which outcome does the source give for Oc1ccc(/C=C/c2cc(O)cc(O)c2)cc1 here?
A: inactive

Q: Which outcome does the source give for NC(N)=NC(=O)c1nc(Cl)c(N)nc1N here?
A: inactive

Q: Which outcome does the source give for Cc1ccc(S(=O)(=O)NC(=O)NN2CCCCCC2)cc1 here?
A: inactive

Q: For O=C1NC(=O)c2ccccc21, which outcome is on record?
A: inactive

Q: Which outcome does the source give for Cn1c(=O)c2[nH]cnc2n(C)c1=O here?
A: inactive

Q: For O=C(c1ccccc1)c1ccccc1, which outcome is on record?
A: inactive

Q: For Cc1cn([C@H]2C[C@H](N=[N+]=[N-])[C@@H](CO)O2)c(=O)[nH]c1=O, which outcome is on record?
A: inactive

Q: Which outcome does the source give for CC(=O)Nc1nnc(S(N)(=O)=O)s1 here?
A: inactive

Q: With O=S(=O)(O)c1ccc2cc(O)ccc2c1 as the molecule, how does the outcome read?
A: inactive

Q: With O=C(O)c1cc(N=Nc2ccc(S(=O)(=O)Nc3ccccn3)cc2)ccc1O as the molecule, how does the outcome read?
A: inactive

Q: Which outcome does the source give for CCCCC1C(=O)N(c2ccccc2)N(c2ccccc2)C1=O here?
A: inactive

Q: With CCCCCCCCCCCCCCCC(=O)O as the molecule, how does the outcome read?
A: inactive

Q: Which outcome does the source give for C1N2CN3CN1CN(C2)C3 here?
A: inactive

Q: For OC(Cn1cncn1)(Cn1cncn1)c1ccc(F)cc1F, which outcome is on record?
A: inactive

Q: With CC1(C)[C@@H]2CC[C@@]1(C)C(=O)C2 as the molecule, how does the outcome read?
A: inactive

Q: Which outcome does the source give for CCCC(O)C(CC)CO (stereo not given) here?
A: inactive

Q: Which outcome does the source give for O=C(O)C(=O)O here?
A: inactive

Q: For CC(O)C(=O)O (stereo not given), which outcome is on record?
A: inactive

Q: For CC(O)CN(CCN(CC(C)O)CC(C)O)CC(C)O (stereo not given), which outcome is on record?
A: inactive

Q: Which outcome does the source give for Cc1cc(=O)n(-c2ccccc2)n1C here?
A: inactive

Q: With Nc1ccc(C(=O)O)cc1 as the molecule, how does the outcome read?
A: inactive
